TDP1 cell noCPT – qHTS for Inhibitors of human tyrosyl-DNA phosphodiesterase 1 (TDP1): qHTS in cells in absence of CPT; AID 686978, 2013; Potency, µM (titrated, usually from 46.2 µM), for the others: at the top dose activity change, negative = growth inhibition, actives largely listed as inhibitors; 420,000 compounds, 15% hits; DT40 Tdp1-/- hTDP1 cells, no CPT, ATP luminescence, 48 h; note: potency is the fitted concentration of half-maximal effect; nearly all actives have a fitted effect of over 55% in size
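Growth kinetics read by CellTiter-Glo luminescence after ≥48 hr at 37 °C. Cells: DT40 Tdp1-/- stably carrying human TDP1, 400 per well, compound exposure in the absence of CPT (DMSO vehicle).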
ELG1 repair inh – inhibitors of ELG1-dependent DNA repair in HEK293T cells; HEK293T ELG1-luciferase reporter, luminescence, 16 h; DNA damage induced by 5-fluorouridine; Potency, µM (series often up to 46.1 µM), for inactives: at the top dose activity change, negative = inhibition, hits mostly inhibitors; 330,000 compounds, 2.3% hits; AID 504467; note: potency is the fitted concentration of half-maximal effect; nearly all actives have a fitted effect of over 55% in size
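Step one: seed 2,000 cells per well. Step two: pin-transfer compound or DMSO alongside 5-fluorouridine. Step three: incubate 16 hr, 37 °C, 5% CO2. Step four: add ONE-Glo, wait 30 min, read luminescence.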
IL-1B inflam inh – inflammasome signaling inhibition, IL-1 beta readout. THP-1 LPS/ATP IL-1B secretion, AlphaLISA, 16 h; active compounds read low. activity change, % at 57.5 µM. 360,000 compounds, 4.7% hits. AID 743279; in the data active = activity change below about -50%; inconclusive = mostly about -30% to -49%
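Secreted IL-1B measured by AlphaLISA bead assay after 16 h compound exposure of THP-1 cells; compounds (final up to 57.5 uM) added 1 h before LPS (250 ng/mL) and ATP (1.25 mM) stimulation; lower signal means less secretion.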
HT1080 IDH1KD tx – toxicity to HT-1080 IDH1 knockdown cells (counter line); 360,000 compounds, 2% hits; HT-1080 IDH1 knockdown viability, ATP luminescence, 48 h; Potency, µM (highest dose often 46.1 µM), inactives show top-dose activity, negative = toxicity, most hits filed as cytotoxic; AID 686971;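 note: potency is the fitted concentration of half-maximal effect; 0% = DMSO wells and -100% = cell-free medium wells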
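Luminescent ATP read-out (CellTiter-Glo, 10 min at room temperature) after 48 h compound exposure at 37 °C gave viability of IDH1-knockdown HT-1080 cells. Activity was normalised to DMSO and cell-free wells, then fitted as concentration-response curves.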
HT1080-NT tox – kills 2HG-producing HT-1080-NT fibrosarcoma cells; HT-1080-NT fibrosarcoma viability, CellTiter-Glo ATP luminescence, 48 h; Potency, µM (doses to about 46.1 µM), for the others: at the highest dose activity, negative = less viability, hits mostly cytotoxic; 360,000 compounds, 1.6% hits; AID 686970;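 note: NT is the 2HG producing partner of a matched IDH1 knockdown line; potency is the fitted concentration of half-maximal effect; 0% = DMSO-treated cells and -100% = media-only wells without cells; nearly all actives have a fitted effect of over 55% in size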
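Read-out is CellTiter-Glo luminescence after 10 minutes at room temperature, following 48 hours' compound treatment of HT-1080-NT cells (750 cells/well, RPMI, 5% FBS, 37 degrees C).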
TDP1 cell CPT – growth inhibition of DT40 Tdp1-/-;hTDP1 cells with camptothecin (screen for TDP1 inhibitors). chicken DT40 Tdp1-/-;hTDP1 cells + 20 nM CPT, ATP luminescence, 48 h. Potency, µM (titrated, usually from 46.2 µM), for the others: top-dose activity change, negative = growth inhibition, hits mostly inhibitors. 420,000 compounds, 12% hits. AID 686979; note: potency is the fitted concentration of half-maximal effect; nearly all actives have a fitted effect of over 55% in size
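Cell growth measured by CellTiter-Glo luminescence after a minimum 48 h, 37 C compound exposure with 20 nM CPT in Tdp1-knockout DT40 cells stably expressing hTDP1, seeded 400/well; qHTS titration format.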
Starred values were filed as active, the others as inactive; ? = inconclusive; . = not tested or not shown. Shown are actives, neighbours in structure and some others; about 19% of the full set was active somewhere. Unless noted, calls come from the whole dose curve; as a rule, active = well fitted curve in the direction sought with a large enough effect; inconclusive = small, poorly fitted or top-dose-only effect, or another doubt; inactive = no such curve, though single readings can be large; an effect the other way counts as inactive or inconclusive. Unless noted, % is set by controls: 0 for no effect and ±100 for the full control effect.

SMILES	TDP1 cell noCPT	ELG1 repair inh	IL-1B inflam inh	HT1080 IDH1KD tx	HT1080-NT tox	TDP1 cell CPT
COc1ccc(-c2ncnc(C(F)(F)F)c2-c2csc(C)n2)c(O)c1	6.9%	2.9%	25.0	8.1%	0.5%	-18.2%
CCOC(=O)C1=C(C)N(Cc2ccccc2)C(=O)NC1c1ccc(OC)cc1 (stereo unspecified)	-19.5%	?	-16.3	15.8%	-0.1%	-17.4%
CC(=O)n1cc([C@H]2C=C(C(=O)N3CCN(Cc4ccccc4)CC3)O[C@@H](OCc3ccc(CO)cc3)C2)c2ccccc21	7.31µM*	?	0.0	-19.4%	-15.2%	7.31µM*
CC(=O)N1CCc2cc(S(=O)(=O)NC(Cc3ccccc3)C(=O)Nc3cc(C)ccc3C)ccc21 (stereo unspecified)	-21.5%	.	.	.	.	-0.4%
CCc1ccc(NC(=O)CCC(=O)N2CCSc3ccccc32)cc1	?	-1.4%	13.5	3.3%	6.0%	20.6µM*
COc1cccc(N2CCN(C(=O)CNC(=O)c3sc4ccccc4c3Cl)CC2)c1	?	-5.7%	-7.8	-0.8%	-11.8%	?
COc1ccc(NC(=O)C2Cc3c(-c4cccc(NC(C)=O)c4)ccnc3O2)cc1 (stereo unspecified)	3.26µM*	.	43.1	?	?	3.66µM*
COc1ccc(-c2cc(C3CCN(c4ccc(C(C)=O)cc4[N+](=O)[O-])CC3)[nH]n2)cc1	5.17µM*	?	-71.2*	?	?	5.8µM*
Cc1ccc2c(c1)C(=O)N1[C@H]3c4cc(Br)ccc4OC[C@@H]3[C@H](c3ccccc3)[C@]1(C)C(=O)N2	23.1µM*	-9.2%	-23.0	?	?	23.1µM*
CCOC(=O)N1CCN(Cc2nc3cc(NC(=O)c4cccs4)ccc3n2CC)CC1	25.9µM*	-14.5%	?	?	?	23.1µM*
Cc1ccc(S(=O)(=O)NCC(=O)N2CCc3ccccc3C2)cc1	9.6%	2.3%	10.1	2.7%	12.5%	13.6%
Cc1ccc(NC(=S)N(CCN2CCOCC2)Cc2cc3cc4c(cc3[nH]c2=O)OCCO4)cc1	?	-26.7%	-23.9	-12.0%	-0.7%	?
O=C(c1ccc(Oc2ccc([N+](=O)[O-])cc2Cl)cc1)N1CCCC1	?	?	0.0	-9.7%	19.7%	?
CCC(=O)Nc1ccc(C=C(C(C)=O)C(C)=O)cc1	?	?	-5.5	2.1%	-0.4%	?
Cc1cc(N2CCOCC2)nc2ccc(NC(=O)CCC(=O)N3CCN(c4ccccc4)CC3)cc12	?	?	14.0	0.0%	5.2%	?
CCC(C)C(NC(=O)c1ccccc1)C(=O)N1CCN(C(=O)c2ccccc2)CC1 (stereo unspecified)	?	.	14.7	-1.9%	0.2%	?
C/C(=N\Nc1ncnc2sc(C)c(C)c12)c1ccccn1	0.0146µM*	?	-1.1	0.517µM*	0.92µM*	0.103µM*
O=S(=O)([O-])CCC[n+]1c(/C=C\Nc2ccccc2)oc2ccc(-c3ccccc3)cc21	.	14.4%	.	.	.	.
Cc1ccc(C(=O)C(C)OC(=O)Cc2n[nH]c(=O)c3ccccc23)cc1 (stereo unspecified)	18.4µM*	-26.6%	8.6	-13.1%	-12.7%	11.6µM*
Cc1c(C(=O)Nc2ccc(F)cc2F)sc2nc3n(c(=O)c12)N=C(c1ccccc1)CS3	?	.	.	.	.	14.6µM*
COc1ccc(CNC(=O)N2CCc3nc(Nc4cc(OC)c(OC)c(OC)c4)ncc3C2)cc1	?	.	6.0	-24.7%	-15.7%	?
CCOC(=O)c1cccc(NC(=O)CC2C(=O)N(c3ccc(Cl)cc3)C(=O)N2C2CCCC2)c1 (stereo unspecified)	18.4µM*	.	.	.	.	20.6µM*

Screens deposited in PubChem BioAssay by National Center for Advancing Translational Sciences (NCATS).
